# From paper PMC11006913
# Changes are numbered by the printed parent chain.
# What was measured:
# Assay in all cases: PBM; 200 nM protein, PBS
# Details in all cases: dsDNA, one strand shown
# SIX6 [1] = molecular target: T1, SIX6 (Homo sapiens, UniProt O95475 114-200, L167I)
# T1 sequence: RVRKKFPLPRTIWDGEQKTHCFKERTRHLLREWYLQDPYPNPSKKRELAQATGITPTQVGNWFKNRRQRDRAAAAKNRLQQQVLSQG
# SIX6 [2] = molecular target: T2, SIX6 (Homo sapiens, UniProt O95475 114-200, L143V)
# T2 sequence: T1 sequence with L30V, I54L
# SIX6 [3] = molecular target: T3, SIX6 (Homo sapiens, UniProt O95475 114-200, H141N)
# T3 sequence: T1 sequence with H28N, I54L
# SIX6 [4] = molecular target: T4, SIX6 (Homo sapiens, UniProt O95475 114-200, T165P)
# T4 sequence: T1 sequence with T52P, I54L
# SIX6 [5] = molecular target: T5, SIX6 (Homo sapiens, UniProt O95475 114-200, L167M)
# T5 sequence: T1 sequence with I54M
# SIX6 [6] = molecular target: T6, SIX6 (Homo sapiens, UniProt O95475 114-200, L143M)
# T6 sequence: T1 sequence with L30M, I54L
# SIX6 [7] = molecular target: T7, SIX6 (Homo sapiens, UniProt O95475 114-200, L143I)
# T7 sequence: T1 sequence with L30I, I54L
# SIX6 [8] = molecular target: T8, SIX6 (Homo sapiens, UniProt O95475 114-200, T165G)
# T8 sequence: T1 sequence with T52G, I54L
# SIX6 [9] = molecular target: T9, SIX6 (Homo sapiens, UniProt O95475 114-200, T139Q)
# T9 sequence: T1 sequence with T26Q, I54L
# SIX6 [10] = molecular target: T10, SIX6 (Homo sapiens, UniProt O95475 114-200, T165A)
# T10 sequence: T1 sequence with T52A, I54L
# SIX6 [11] = molecular target: T11, SIX6 (Homo sapiens, UniProt O95475 114-200, L167V)
# T11 sequence: T1 sequence with I54V
# SIX6 [12] = molecular target: T12, SIX6 (Homo sapiens, UniProt O95475 114-200)
# T12 sequence: T1 sequence with I54L
# SIX6 [13] = molecular target: T13, SIX6 (Homo sapiens, UniProt O95475 114-200, T165I)
# T13 sequence: T1 sequence with T52I, I54L
# NKX3-2 [14] = molecular target: NKX3-2 (Homo sapiens, UniProt P78367 192-278, P234S)
# NKX3-2 [15] = molecular target: NKX3-2 (Homo sapiens, UniProt P78367 192-278)
# NKX3-2 (Homo sapiens, UniProt P78367 192-278), sequence (P78367 192-278): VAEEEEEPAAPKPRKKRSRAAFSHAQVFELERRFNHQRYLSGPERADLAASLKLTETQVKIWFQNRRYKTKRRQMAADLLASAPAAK
# NKX3-2 (Homo sapiens, UniProt P78367 192-278, P234S), sequence (P78367 192-278 P234S): as the sequence (P78367 192-278) above, with P43S counted along it
Sequence,binding signal (SIX6 [1]),binding signal (SIX6 [2]),binding signal (SIX6 [3]),binding signal (SIX6 [4]),binding signal (SIX6 [5]),binding signal (SIX6 [6]),binding signal (SIX6 [7]),binding signal (SIX6 [8]),binding signal (SIX6 [9]),binding signal (SIX6 [10]),binding signal (SIX6 [11]),binding signal (SIX6 [12]),binding signal (SIX6 [13]),binding signal (NKX3-2 [14]),binding signal (NKX3-2 [15])
CGCAGAGC,"8.98 upbm affinity estimate (log intensity, higher = more binding, comparable within an allelic series)","8.91 upbm affinity estimate (log intensity, higher = more binding, comparable within an allelic series)","8.85 upbm affinity estimate (log intensity, higher = more binding, comparable within an allelic series)","9 upbm affinity estimate (log intensity, higher = more binding, comparable within an allelic series)","8.82 upbm affinity estimate (log intensity, higher = more binding, comparable within an allelic series)","8.9 upbm affinity estimate (log intensity, higher = more binding, comparable within an allelic series)","8.9 upbm affinity estimate (log intensity, higher = more binding, comparable within an allelic series)","8.85 upbm affinity estimate (log intensity, higher = more binding, comparable within an allelic series)","8.88 upbm affinity estimate (log intensity, higher = more binding, comparable within an allelic series)","8.97 upbm affinity estimate (log intensity, higher = more binding, comparable within an allelic series)","9.02 upbm affinity estimate (log intensity, higher = more binding, comparable within an allelic series)","8.83 upbm affinity estimate (log intensity, higher = more binding, comparable within an allelic series)","8.83 upbm affinity estimate (log intensity, higher = more binding, comparable within an allelic series)","10.6 upbm affinity estimate (log intensity, higher = more binding, comparable within an allelic series)","10.6 upbm affinity estimate (log intensity, higher = more binding, comparable within an allelic series)"
CGATATCC,"11.1 upbm affinity estimate (log intensity, higher = more binding, comparable within an allelic series)","10.2 upbm affinity estimate (log intensity, higher = more binding, comparable within an allelic series)","11.1 upbm affinity estimate (log intensity, higher = more binding, comparable within an allelic series)","9.62 upbm affinity estimate (log intensity, higher = more binding, comparable within an allelic series)","10.6 upbm affinity estimate (log intensity, higher = more binding, comparable within an allelic series)","10.9 upbm affinity estimate (log intensity, higher = more binding, comparable within an allelic series)","10.3 upbm affinity estimate (log intensity, higher = more binding, comparable within an allelic series)","11.1 upbm affinity estimate (log intensity, higher = more binding, comparable within an allelic series)","11.2 upbm affinity estimate (log intensity, higher = more binding, comparable within an allelic series)","11 upbm affinity estimate (log intensity, higher = more binding, comparable within an allelic series)","10.9 upbm affinity estimate (log intensity, higher = more binding, comparable within an allelic series)","11 upbm affinity estimate (log intensity, higher = more binding, comparable within an allelic series)","10.9 upbm affinity estimate (log intensity, higher = more binding, comparable within an allelic series)",–,–
CGATACCC,"11.2 upbm affinity estimate (log intensity, higher = more binding, comparable within an allelic series)","10.2 upbm affinity estimate (log intensity, higher = more binding, comparable within an allelic series)","11.3 upbm affinity estimate (log intensity, higher = more binding, comparable within an allelic series)","9.23 upbm affinity estimate (log intensity, higher = more binding, comparable within an allelic series)","10.4 upbm affinity estimate (log intensity, higher = more binding, comparable within an allelic series)","11 upbm affinity estimate (log intensity, higher = more binding, comparable within an allelic series)","10.4 upbm affinity estimate (log intensity, higher = more binding, comparable within an allelic series)","11.3 upbm affinity estimate (log intensity, higher = more binding, comparable within an allelic series)","11.4 upbm affinity estimate (log intensity, higher = more binding, comparable within an allelic series)","11.2 upbm affinity estimate (log intensity, higher = more binding, comparable within an allelic series)","10.9 upbm affinity estimate (log intensity, higher = more binding, comparable within an allelic series)","11.1 upbm affinity estimate (log intensity, higher = more binding, comparable within an allelic series)","11 upbm affinity estimate (log intensity, higher = more binding, comparable within an allelic series)",–,–
ATCGTGTC,"10.1 upbm affinity estimate (log intensity, higher = more binding, comparable within an allelic series)","9.87 upbm affinity estimate (log intensity, higher = more binding, comparable within an allelic series)","10.2 upbm affinity estimate (log intensity, higher = more binding, comparable within an allelic series)","9.63 upbm affinity estimate (log intensity, higher = more binding, comparable within an allelic series)","9.93 upbm affinity estimate (log intensity, higher = more binding, comparable within an allelic series)",–,"9.97 upbm affinity estimate (log intensity, higher = more binding, comparable within an allelic series)","10.3 upbm affinity estimate (log intensity, higher = more binding, comparable within an allelic series)",–,"10.3 upbm affinity estimate (log intensity, higher = more binding, comparable within an allelic series)",–,"10.3 upbm affinity estimate (log intensity, higher = more binding, comparable within an allelic series)",–,–,–
GACGGCCC,"8.94 upbm affinity estimate (log intensity, higher = more binding, comparable within an allelic series)","8.75 upbm affinity estimate (log intensity, higher = more binding, comparable within an allelic series)","8.98 upbm affinity estimate (log intensity, higher = more binding, comparable within an allelic series)","8.86 upbm affinity estimate (log intensity, higher = more binding, comparable within an allelic series)","8.9 upbm affinity estimate (log intensity, higher = more binding, comparable within an allelic series)","8.78 upbm affinity estimate (log intensity, higher = more binding, comparable within an allelic series)","8.82 upbm affinity estimate (log intensity, higher = more binding, comparable within an allelic series)","9 upbm affinity estimate (log intensity, higher = more binding, comparable within an allelic series)","8.92 upbm affinity estimate (log intensity, higher = more binding, comparable within an allelic series)","8.88 upbm affinity estimate (log intensity, higher = more binding, comparable within an allelic series)","8.84 upbm affinity estimate (log intensity, higher = more binding, comparable within an allelic series)","8.88 upbm affinity estimate (log intensity, higher = more binding, comparable within an allelic series)","8.88 upbm affinity estimate (log intensity, higher = more binding, comparable within an allelic series)",–,–
